Laboratory results: PubChem BioAssay (NCATS)
Inconclusive results are not listed. The source made the active and inactive calls. The call rests on the fitted dose curve; in most records, active means well fitted curve in the direction sought with a large enough effect; inconclusive means small, poorly fitted or top-dose-only effect, or another doubt; inactive means no such curve, though single readings can be large; an effect the other way counts as inactive or inconclusive.

Legend:
[1] = biological target: Calcium and integrin-binding protein 1 (Homo sapiens) (UniProt Q99828); assay: Primary qHTS for Identification of Calcium Integrin Binding Protein 1 (CIB1) Competitor (AID 1508620); settings: CIB1-GST / FITC-alphaIIb peptide fluorescence polarization; series mostly up to 57.7 µM;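 further: GST tagged CIB1 binding a fluorescein labelled alphaIIb integrin peptide tracer; top concentration of the series differs between compounds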
Outline: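 CIB1-GST (1 uM final) and compound incubated 15 min at room temperature before adding FITC-alphaIIb peptide tracer (100 nM final). Competition for binding read by fluorescence polarization (ex 480, em 540) after another 15 min at room temperature.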

[2] = Primary qHTS for inhibitors of nuclear receptor binding SET domain protein 2 (NSD2) in an isogenic RCH-ACV NSD2 p.E1099K mutant (9B) (AID 1645876); settings: RCH-ACV NSD2 E1099K (9B) viability, CellTiter-Glo, 72 h; series mostly up to 44.9 µM; further: nearly all actives have a fitted effect of over 70% in size
[3] = Primary qHTS for inhibitors of nuclear receptor binding SET domain protein 2 (NSD2) in an RCH-ACV wild type WT cells (2C) (AID 1645877); settings: RCH-ACV (leukaemia line) NSD2 WT (2C) viability, CellTiter-Glo, 72 h; series mostly up to 44.9 µM; further: nearly all actives have a fitted effect of over 70% in size
On the % scale 0 is the no-effect control and ±100 the full control effect.

Calcium and integrin-binding protein 1 (Homo sapiens), sequence (Q99828 whole entry, looked up): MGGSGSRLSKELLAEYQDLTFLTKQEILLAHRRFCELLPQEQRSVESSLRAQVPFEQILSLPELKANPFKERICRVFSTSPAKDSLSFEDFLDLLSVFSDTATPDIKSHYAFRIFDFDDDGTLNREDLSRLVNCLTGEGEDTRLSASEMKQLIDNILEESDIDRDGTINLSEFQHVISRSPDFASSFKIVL

Cc1cc(CO)c(O)c(C(=O)CC2CC(=O)NC(=O)C2)c1
inactive: Potency [1] | Potency [2] | Potency [3]

C=C1CC23CC1CCC2C12OC(=O)C(C)(C(O)C(O)C1O)C2C3C(=O)O (stereo not drawn)
inactive: Potency [1] | Potency [2] | Potency [3]

COc1cc(C(=O)OC[C@@]2(O)CO[C@@H](O[C@H]3[C@H](Oc4ccc(O)cc4)O[C@H](CO)[C@@H](O)[C@@H]3O)[C@@H]2O)cc(OC)c1O
inactive: Potency [1] | Potency [2] | Potency [3]

CC(C)=CCC[C@@](C)(O)[C@H]1CC[C@]2(C)[C@@H]1[C@H](O)CC1[C@@]3(C)CC[C@H](O[C@@H]4O[C@H](CO)[C@@H](O)[C@H](O)[C@H]4O[C@@H]4O[C@H](CO)[C@@H](O)[C@H](O)[C@H]4O)C(C)(C)[C@@H]3CC[C@]12C (stereo partly drawn)
inactive: Potency [1] | Potency [2] | Potency [3]

C/C=C(\C)C(=O)OC[C@H]1O[C@@H](O[C@H]2[C@@H](O[C@H]3O[C@H](COC(=O)/C(C)=C/C)[C@@H](O)[C@H](O)[C@H]3O[C@@H]3O[C@H](CO)[C@@H](O)[C@H](OC(=O)/C(C)=C/C)[C@H]3O)O[C@H](COC(=O)/C(C)=C/C)[C@@H](O)[C@@H]2O)[C@H](O)[C@@H](O)[C@@H]1O
inactive: Potency [1] | activity change, negative = viability loss [2] -4.56% [at 9.23 µM] | activity change, negative = cell killing [3] -10.6% [at 9.23 µM]

C=C1C[C@]23C[C@H]1CC[C@H]2[C@]1(C)CC[C@H](O)[C@@](C)(C(=O)O)[C@H]1[C@@H]3C(=O)O
inactive: Potency [1] | Potency [2] | Potency [3]

C=C1C2(C)CC3C4(C)OC(C5OC56C4=CC(=O)OC6(C)C)C3(C)C13C(=O)OC(C)C3(O)C2=O (stereo not drawn)
inactive: Potency [1] | Potency [2] | Potency [3]

CC1(C)CC[C@]2(C(=O)O[C@@H]3O[C@H](CO)[C@@H](O)[C@H](O)[C@H]3O)CC[C@]3(C)C(=CCC4[C@@]5(C)CC[C@H](O[C@@H]6O[C@H](C(=O)O)[C@@H](O[C@@H]7O[C@H](CO)[C@@H](O)[C@H](O)[C@H]7O)[C@H](O)[C@H]6O[C@@H]6O[C@H](CO)[C@@H](O)[C@H](O)[C@H]6O)C(C)(C)C5CC[C@]43C)C2C1 (stereo partly drawn)
inactive: Potency [1] | activity change, negative = viability loss [2] 4.56% [at 9.23 µM] | activity change, negative = cell killing [3] 4.58% [at 9.23 µM]

C=C[C@H]1[C@H](O[C@@H]2O[C@H](CO)[C@@H](O)[C@H](O)[C@H]2O)OC=C(C(=O)OC)[C@H]1CC=O
inactive: Potency [1] | Potency [2] | Potency [3]

CC(C)=CCC(O)[C@](C)(O)C1[C@H](O)C[C@@]2(C)C3CC=C4C(C[C@H](O)[C@@H](O[C@@H]5O[C@H](CO)[C@@H](O)[C@H](O)[C@H]5O)C4(C)C)[C@]3(C)C(=O)C[C@]12C (stereo partly drawn)
inactive: Potency [1] | Potency [2] | Potency [3]

C[C@@H]1C[C@H]2OC(=O)[C@@]3(C)CCC[C@](C)(C23)[C@@]1(O)CCC1=CC(=O)OC1O (stereo partly drawn)
inactive: Potency [1] | Potency [2] | Potency [3]

COC(=O)C1=COC(OC2OC(CO)C(O)C(O)C2O)C2C(COC(=O)/C=C/c3ccc(O)cc3)C(O)C(O)C12 (stereo not drawn)
inactive: Potency [1] | Potency [2] | Potency [3]

COC(=O)c1c(CC=C(C)C)c(OC2OC(CO)C(O)C(O)C2O)c2ccccc2c1OC1OC(CO)C(O)C(O)C1O (stereo not drawn)
inactive: Potency [1] | Potency [2] | Potency [3]

COc1cc2c(cc1OC)N1C(=O)C[C@@]34C=CC[N@+]5([O-])CC[C@H]2[C@H](CC3)[C@@]145
inactive: Potency [1] | Potency [2] | Potency [3]

COc1ccc(C2OCC3C(c4cc(OC)c5c(c4)OCO5)OCC23)cc1OC (stereo not drawn)
inactive: Potency [1] | Potency [2] | Potency [3]

Cc1occc(=O)c1O[C@@H]1O[C@H](CO)[C@@H](O)[C@H](O)[C@H]1O
inactive: Potency [1] | Potency [2] | Potency [3]

COC(=O)C1(C)CCCC2(C)c3ccc(C(C)C)cc3C(O)C(O)C12 (stereo not drawn)
inactive: Potency [1] | Potency [2] | Potency [3]

COc1cc(C)c(C(=O)O[C@@H]2[C@H](O)[C@@H](CO)O[C@H]2n2ccc(=O)[nH]c2=O)c(OC)c1
inactive: Potency [1] | Potency [2] | Potency [3]

CC1=C2CC(=O)C(C)CC/C=C(\C)CC2(O)OC1=O (stereo not drawn)
inactive: Potency [1] | Potency [2] | Potency [3]

COC(=O)C1(O)C(OC(C)=O)CCC2C3(CC(c4ccoc4)OC3=O)C(C)=CCC21C(=O)OC (stereo not drawn)
inactive: Potency [1] | Potency [2] | Potency [3]

C=C[C@H]1[C@H](O[C@@H]2O[C@H](CO)[C@@H](O)[C@H](O)[C@H]2O)OC=C2C(=O)N3Cc4c([nH]c5ccccc5c4=O)[C@@H]3C[C@H]21
inactive: Potency [1] | Potency [2] | Potency [3]
